ROCK2 inh = inhibitors of human Rho kinase 2; O75116; purified ROCK2, Kinase-Glo ATP depletion luminescence; inhibition, % at 6 µM; hit rate 0.35% among 60,000;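 active means inhibition above the screen-wide mean inhibition plus 3 SD, cut at about 18% in these data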
D1 allo mod = allosterically modulates the human D1 dopamine receptor. hit rate 5.9% among 58,000. HEK293 D1, CRE-luciferase, dopamine EC30 potentiation; actives deviate in either direction. P21728. B-score at 10 µM;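 active means luminescence count or its row- and column-corrected plate score outside the 99.7% band of the plate's sample wells, on either side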
hDAT+cocaine = human DAT dopamine uptake with cocaine, either direction | Q01959 | LLC-PK1 hDAT cells, [14C]-dopamine uptake with cocaine IC80; actives deviate in either direction | B-score at 10 µM | hit rate 1.3% among 110,000;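 active means Z score or B-score, a plate-position-corrected score, falls beyond the plate's 99.7% confidence bounds, in either direction; inactive means both scores lie inside the 99.7% bounds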
Target sequence (Q01959 whole entry, looked up): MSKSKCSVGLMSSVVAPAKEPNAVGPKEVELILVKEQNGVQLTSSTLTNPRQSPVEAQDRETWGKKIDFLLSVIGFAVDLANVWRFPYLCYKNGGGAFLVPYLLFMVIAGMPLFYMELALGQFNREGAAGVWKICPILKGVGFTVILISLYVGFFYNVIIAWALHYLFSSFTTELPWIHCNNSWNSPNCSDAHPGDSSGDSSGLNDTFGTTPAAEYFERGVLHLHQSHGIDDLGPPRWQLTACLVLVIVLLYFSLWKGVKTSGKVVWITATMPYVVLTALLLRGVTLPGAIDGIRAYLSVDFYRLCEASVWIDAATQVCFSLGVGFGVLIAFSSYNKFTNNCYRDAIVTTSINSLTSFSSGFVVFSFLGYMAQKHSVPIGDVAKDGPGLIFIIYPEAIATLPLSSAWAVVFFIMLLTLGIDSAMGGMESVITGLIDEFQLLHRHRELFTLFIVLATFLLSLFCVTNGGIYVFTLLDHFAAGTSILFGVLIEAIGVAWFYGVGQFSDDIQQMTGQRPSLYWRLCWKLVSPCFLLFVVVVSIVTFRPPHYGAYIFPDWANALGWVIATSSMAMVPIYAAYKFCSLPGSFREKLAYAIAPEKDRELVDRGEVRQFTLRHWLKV
PKA kinase inh = PKA (human) kinase inhibition | inhibition, % at 6 µM | P17612 | PKA Kemptide phosphorylation, Kinase-Glo ATP luminescence | hit rate 0.1% among 65,000;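 active means inhibition above the screen-wide mean inhibition plus 3 SD, cut at about 21% in these data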
D1 PAM confirm = D1 receptor (human) allosteric modulation, confirmed. HEK293 D1 CRE-luciferase, dopamine EC30 potentiation; hits give high values. shares compounds with D1 allo mod. hit rate 88% among 2,200. luminescence at 10 µM;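 active means luminescence in either of two replicates above the same-plate mean plus 3 SD of the low-dose dopamine control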
D1 ag no DA = secondary test of D1 modulators: activity without dopamine. shares compounds with D1 allo mod. HEK293 D1 CRE-luciferase, luminescence, no dopamine; hits give high values. luminescence at 10 µM. AID 646. hit rate 0.8% among 1,900; in the data active means luminescence above about 3900
Isoprot counter = alters isoproterenol CRE-luciferase response in HEK293 cells; shares compounds with D1 allo mod; hit rate 63% among 2,200; calls only at 10 µM; HEK293 D1 CRE-luciferase, isoproterenol EC30 counter-screen;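 active means luminescence in either replicate above plate mean of wells with a partly effective reference agonist dose plus 3 SD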;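 further: isoproterenol raises cAMP through native beta-adrenoceptor Gs so signal bypasses D1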
A number is an active result; i = inactive; nt = no result given; + = active, no number. This excerpt belongs to a sample that is enriched for hits.

SMILES | ROCK2 inh | D1 allo mod | hDAT+cocaine | PKA kinase inh | D1 PAM confirm | D1 ag no DA | Isoprot counter
COc1ccc(-c2nc(C#N)c(NC(C)c3ccccc3)o2)cc1OC (stereo not given) | i | 6.81 | nt | i | 12956 | nt | i
CC(=O)C1=C(C)NC(SCC(=O)c2ccc(F)cc2)=C(C#N)C1c1ccco1 (stereo not given) | i | 5.5 | i | i | 3664 | i | i
CCOC(=O)c1[nH]c2ccccc2c1NC(=O)C(C)(C)C | i | 4.5 | i | i | 7700 | i | i
COc1ccc(CCNS(=O)(=O)c2ccccc2)cc1OC | i | 4.18 | i | i | 15812 | i | +
COCc1nnc(NS(=O)(=O)c2c(C)cc(C)cc2C)s1 | nt | nt | i | nt | nt | nt | nt
OCCN(CCO)c1nc(N2CCCCC2)c2nc(N(CCO)CCO)nc(N3CCCCC3)c2n1 | i | 11 | nt | i | 11976 | i | +
Cc1ccc(CCNC(=O)C2CC(c3ccc(C(F)(F)F)cc3)=NO2)cc1 (stereo not given) | nt | nt | i | nt | nt | nt | nt
Brc1ccc(Oc2ncc(CN3CCOCC3)s2)cc1 | nt | nt | i | nt | nt | nt | nt
CCOc1cc(OCC)cc(C(=O)O)c1 | nt | nt | i | nt | nt | nt | nt
Cc1cccc(C(=O)Nc2cc(=O)n(C)c(=O)n2C)c1 | i | i | i | i | nt | nt | nt
c1csc(-c2nc3nc4ccccc4nc3n2Cc2ccc3c(c2)OCO3)c1 | i | 8.9 | i | i | 10488 | i | +
COc1ccc(C2C(=O)N(CCc3ccccc3)CC(=O)N2C2CCCCC2)cc1 (stereo not given) | nt | nt | i | nt | nt | nt | nt
O=C(CCN1C(=O)c2ccccc2C1=O)Nc1ccc(S(=O)(=O)N2CCOCC2)cc1 | i | i | i | i | nt | nt | nt
CC1(C)OC(=O)C(=CNc2ccccc2F)C(=O)O1 | i | 5.72 | nt | i | 9180 | i | +
COc1ccc(-c2cc(C(F)(F)F)n3nc(C(=O)N4CCCCC4)cc3n2)cc1OC | nt | nt | i | nt | nt | nt | nt
Cn1cccc1Cc1nnc(SCC(=O)Nc2ccccc2F)n1CCc1ccccc1 | i | i | i | i | nt | nt | nt
COC(=O)c1cc(Nc2ncnc3c2cnn3-c2ccccc2)cc(C(=O)OC)c1 | i | i | nt | i | nt | nt | nt
CON(C)c1nc(OCCNC(=O)OCc2ccc(Cl)cc2Cl)nc(N(C)C)n1 | i | i | i | i | nt | nt | nt
c1coc(CNc2ncnc3c2oc2ccccc23)c1 | i | i | i | i | nt | nt | nt
COCCCNC(=O)CN(Cc1ccc(Cl)cc1)S(C)(=O)=O | i | 9.2 | i | i | i | i | i
CC(C)Oc1ccccc1C1CC(=O)Nc2cc3c(cc21)OCCO3 (stereo not given) | i | 2.3 | i | i | 10132 | i | i
CCN1C(=O)c2cccc3c(S(=O)(=O)Nc4ccccn4)ccc1c23 | i | 2.5 | i | i | 5724 | i | i
CCOC(=O)N1CCN(c2ncnc3c2oc2nc(C)c4c(c23)CC(C)(C)OC4)CC1 | i | i | nt | i | nt | nt | nt
Cn1c(=O)[nH]c(=O)c2c1nc(Sc1ccccc1)n2CCc1ccccc1 | i | 9.2 | i | i | 20140 | i | +
CCOc1ccc(C2OC(=O)Cc3cc(OC)c(OC)cc32)cc1 (stereo not given) | nt | nt | i | nt | nt | nt | nt
SMILES | ROCK2 inh | D1 allo mod | hDAT+cocaine | PKA kinase inh | D1 PAM confirm | D1 ag no DA | Isoprot counter
CCOc1ccc(N2C(=O)c3cccnc3C2Nc2ccc(F)cc2)cc1 (stereo not given) | i | i | i | i | nt | nt | nt
CCn1c(SCC(=O)NCC(=O)Nc2ccc(F)cc2)nnc1-c1cccs1 | i | 3 | i | i | i | i | i
CCOC(=O)N1CCC(NC(=O)Cn2nc(Cc3ccncc3)c3ccccc3c2=O)CC1 | i | 4.3 | i | i | i | i | i
COc1ccc(-c2cc(C(F)(F)F)n3nc(C(=O)N4CCCCC4)cc3n2)cc1 | nt | 5.7 | i | nt | 8620 | i | i
CCn1nc(C(=O)NC2=NCCS2)c2ccccc2c1=O | nt | 2.9 | i | i | 9356 | i | i
CCOC(=O)c1oc2cccc(O)c2c1C | nt | nt | i | nt | nt | nt | nt
Cc1nnc2sc(-c3ccncc3)nn12 | i | i | i | i | nt | nt | nt
CCOC(=O)C1=C(C)NC(=O)NC1c1cccc(OC)c1OCc1ccccc1Cl (stereo not given) | nt | nt | i | nt | nt | nt | nt
Cc1ccc(S(=O)(=O)NCCCNC(=O)N2CCOCC2)cc1 | i | 3 | i | i | i | i | i
CCOC(=O)c1c(NC(=O)CNCCO)sc(C)c1C | i | i | i | i | nt | nt | nt
COc1ccc(-c2nc(C#N)c(NCC3CCCO3)o2)cc1OC (stereo not given) | i | 3.82 | i | i | 8472 | i | +
Cc1ccc(NC2c3ncccc3C(=O)N2Cc2ccc(F)cc2)cc1 (stereo not given) | i | 7.46 | i | i | 10592 | nt | +
Cc1cc(C)n(-c2nc(C)nc(NCc3ccccc3)n2)n1 | nt | 6.7 | i | nt | 14476 | i | +
Cn1c(=O)oc2cc(S(=O)(=O)NCCN3CCCCCC3)ccc21 | i | nt | i | i | nt | nt | nt
CCCn1c2ccccc2c2nc3ccccc3nc21 | i | 5.7 | i | i | 12892 | i | +
Cc1cc(=O)c2n(Cc3ccc(Cl)cc3)nc[n+]2[nH]1 | i | 4.7 | i | i | 8876 | i | i
O=C(Nc1ccc(F)cc1)N1CCOCC1 | i | 5.4 | i | i | i | i | i
COc1cccc(C(=O)N(Cc2ccc3c(c2)OCO3)Cc2nc3ccccc3c(=O)[nH]2)c1 | i | i | i | i | nt | nt | nt
CCCCNc1oc(-c2cccs2)nc1S(=O)(=O)c1ccccc1 | nt | nt | i | nt | nt | nt | nt
O=c1cc(-c2ccccc2)c2c([nH]1)CCCC2 | i | 5.3 | i | i | 7876 | i | i
CCCCn1c2nc3ccccc3nc2c2c(=O)n(C(C)CC)cnc21 (stereo not given) | i | 10 | i | i | 11776 | i | i
CC(C)(C)OC(=O)CNC(=O)c1[nH]cnc1C(=O)N[C@@H](Cc1ccccc1)C(=O)OC(C)(C)C | nt | nt | i | nt | nt | nt | nt
CC1CCCC(C)N1C(=O)Cn1cc(/C=C2/C(=O)Nc3ccccc32)c2ccccc21 (stereo not given) | nt | nt | i | nt | nt | nt | nt
COc1ccc(-c2nc(-c3cccs3)c(-c3cccs3)[nH]2)cc1O | i | 2.8 | i | i | i | i | i
O=C(CN1CCN(Cc2ccc(Cl)cc2)C1=O)NCCN1CCCC1 | i | i | nt | i | nt | nt | nt
SMILES | ROCK2 inh | D1 allo mod | hDAT+cocaine | PKA kinase inh | D1 PAM confirm | D1 ag no DA | Isoprot counter
COC(=O)CSc1ccc(C#N)c(SCC(=O)OC)c1 | nt | nt | i | nt | nt | nt | nt
CN(C)c1ccc(/C(=N\O)c2ccccc2)cc1 | i | 3.6 | i | i | 16920 | i | +
NNc1nc(NCc2ccccc2)nc(N2CCOCC2)n1 | nt | nt | i | nt | nt | nt | nt
CCOC(=O)NC(=O)CN1C(=O)NC(C)(c2ccccc2)C1=O (stereo not given) | i | 4.4 | i | i | i | i | i
COc1ccc2c(C(F)(F)F)cc(=O)oc2c1C | i | 4.8 | i | i | 6684 | i | i
CCOC(=O)c1oc2cccc(O)c2c1CN1CCOCC1 | i | 5.81 | i | i | 7884 | i | i
CN=C1SC(CC(=O)Nc2sc(C)c(C)c2C(=O)OC)C(=O)N1C (stereo not given) | i | 3.4 | i | i | 8820 | i | +
O=C(c1cccn2c(=O)c3cc(Cl)ccc3nc12)N1CCN(Cc2ccc3c(c2)OCO3)CC1 | nt | 3 | nt | i | 6868 | i | i

Source: PubChem (several laboratories)
